From PubChem BioAssay (NCATS)
Records with an inconclusive call do not appear. Active and inactive are the calls of the source. Unless noted, calls follow the shape of the full dose curve.

Assay: Cell Viability - Hek293 (AID 427;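 active = compounds whose dose-response curve shows a full or clear partial loss of cell viability, called from curve shape rather than a numeric limit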;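 also: cells exposed to compound for 40 hours at 37 °C before reading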)
Details: qHTS
How it was run: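 qHTS, human embryonic kidney (adenovirus-transformed) cells; 40 hr cpd, 37 °C; CellTiter-Glo ATP luminescence. Norm: DMSO = 0, 100 uM tamoxifen = 100% inhibition. Hill-fit AC50.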
Potency is read from the fitted curve at half-maximal effect.

SMILES	Potency
C=C(C)OC(C)=O	> 92 µM (inactive)
NC(=O)NC(N)=O	> 92 µM (inactive)
CC(=O)Nc1ccccc1C	> 92 µM (inactive)
CCc1ccccc1O	> 92 µM (inactive)
Cc1cccc(C)c1	> 92 µM (inactive)
O=C(O)c1ccccc1[N+](=O)[O-]	> 92 µM (inactive)
C=CCCCCCCC=C	> 92 µM (inactive)
Cc1ccc2c(c1[N+](=O)[O-])C(=O)c1ccccc1C2=O	0.351 µM (active)
CC(C)(C)OC=O	> 92 µM (inactive)
CC(C)(c1cc(Br)c(OCC(Br)CBr)c(Br)c1)c1cc(Br)c(OCC(Br)CBr)c(Br)c1 (stereo not drawn)	> 92 µM (inactive)
CCCCCCCCCCCCC1CO1 (stereo not drawn)	> 92 µM (inactive)
CCCOCC(C)O (stereo not drawn)	> 92 µM (inactive)
Cc1c(N)cccc1[N+](=O)[O-]	> 92 µM (inactive)
Nc1ccccc1[N+](=O)[O-]	> 92 µM (inactive)
O=C(O)c1c(Cl)cccc1Cl	> 92 µM (inactive)
Nc1nc(-c2ccccc2)cs1	> 92 µM (inactive)
CCC(C)=O	> 92 µM (inactive)
Nc1c(Cl)cc(Cl)cc1Cl	> 92 µM (inactive)
CCOc1ccccc1N	> 92 µM (inactive)
O=Cc1ccc(CO)o1	> 92 µM (inactive)

SMILES	Potency
C=C(C)C(=O)OCC(C)O (stereo not drawn)	> 92 µM (inactive)
Nc1ccc(Cl)cc1[N+](=O)[O-]	> 92 µM (inactive)
CCCCC=O	> 92 µM (inactive)
COC(=O)c1ccccc1	> 92 µM (inactive)
CC(=C/C=C/C(C)=C/C=C/C=C(C)/C=C/C=C(C)/C=C/C(=O)O)/C=C/C(=O)O	> 92 µM (inactive)
Cc1cccc([N+](=O)[O-])c1C(=O)O	> 92 µM (inactive)
Cc1cc(C)cc(N)c1	> 92 µM (inactive)
C1COC1	> 92 µM (inactive)
O=C(O)c1ccccc1C(=O)O	> 92 µM (inactive)
Cc1c(N)cccc1N	> 92 µM (inactive)
CC(=O)c1cc(C)oc1C	> 92 µM (inactive)
CC(C)=CCl	> 92 µM (inactive)
Fc1ccccc1	> 92 µM (inactive)
O=[N+]([O-])c1ccc(Cl)cc1Cl	> 92 µM (inactive)
O=[N+]([O-])c1cc(C(F)(F)F)ccc1Cl	> 92 µM (inactive)
CCc1ccccc1	> 92 µM (inactive)
CCN(CC)c1cccc(O)c1	> 92 µM (inactive)
CC(C)N=C=NC(C)C	> 92 µM (inactive)
CCOC(=O)C(C)C(C)=O (stereo not drawn)	> 92 µM (inactive)

Assay: Cell Viability - HepG2 (AID 433);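 also: cells exposed to compound for 40 hours; potency for ATP loss meaning cytotoxicity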
Details: qHTS
How it was run: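 In this qHTS format, a 40 h, 37 °C compound incubation of HepG2 cells in complete medium precedes a 20 min CellTiter-Glo step at room temperature. Tamoxifen and doxorubicin serve as positive controls; Hill-equation fits yield AC50.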

SMILES	Potency
C=C(C)OC(C)=O	> 92 µM (inactive)
NC(=O)NC(N)=O	> 92 µM (inactive)
CC(=O)Nc1ccccc1C	> 92 µM (inactive)
CCc1ccccc1O	> 92 µM (inactive)
Cc1cccc(C)c1	> 92 µM (inactive)
O=C(O)c1ccccc1[N+](=O)[O-]	> 92 µM (inactive)
C=CCCCCCCC=C	> 92 µM (inactive)
Cc1ccc2c(c1[N+](=O)[O-])C(=O)c1ccccc1C2=O	> 92 µM (inactive)
CC(C)(C)OC=O	> 92 µM (inactive)
CC(C)(c1cc(Br)c(OCC(Br)CBr)c(Br)c1)c1cc(Br)c(OCC(Br)CBr)c(Br)c1 (stereo not drawn)	> 92 µM (inactive)
CCCCCCCCCCCCC1CO1 (stereo not drawn)	> 92 µM (inactive)
CCCOCC(C)O (stereo not drawn)	> 92 µM (inactive)
Cc1c(N)cccc1[N+](=O)[O-]	> 92 µM (inactive)
Nc1ccccc1[N+](=O)[O-]	> 92 µM (inactive)
O=C(O)c1c(Cl)cccc1Cl	> 92 µM (inactive)
Nc1nc(-c2ccccc2)cs1	> 92 µM (inactive)
CCC(C)=O	> 92 µM (inactive)
Nc1c(Cl)cc(Cl)cc1Cl	> 92 µM (inactive)
CCOc1ccccc1N	> 92 µM (inactive)
O=Cc1ccc(CO)o1	> 92 µM (inactive)

SMILES	Potency
C=C(C)C(=O)OCC(C)O (stereo not drawn)	> 92 µM (inactive)
Nc1ccc(Cl)cc1[N+](=O)[O-]	> 92 µM (inactive)
CCCCC=O	> 92 µM (inactive)
COC(=O)c1ccccc1	> 92 µM (inactive)
CC(=C/C=C/C(C)=C/C=C/C=C(C)/C=C/C=C(C)/C=C/C(=O)O)/C=C/C(=O)O	> 92 µM (inactive)
Cc1cccc([N+](=O)[O-])c1C(=O)O	> 92 µM (inactive)
Cc1cc(C)cc(N)c1	> 92 µM (inactive)
C1COC1	> 92 µM (inactive)
O=C(O)c1ccccc1C(=O)O	> 92 µM (inactive)
Cc1c(N)cccc1N	> 92 µM (inactive)
CC(=O)c1cc(C)oc1C	> 92 µM (inactive)
CC(C)=CCl	> 92 µM (inactive)
Fc1ccccc1	> 92 µM (inactive)
O=[N+]([O-])c1ccc(Cl)cc1Cl	> 92 µM (inactive)
O=[N+]([O-])c1cc(C(F)(F)F)ccc1Cl	> 92 µM (inactive)
CCc1ccccc1	> 92 µM (inactive)
CCN(CC)c1cccc(O)c1	> 92 µM (inactive)
CC(C)N=C=NC(C)C	> 92 µM (inactive)
CCOC(=O)C(C)C(C)=O (stereo not drawn)	> 92 µM (inactive)
